Percent Effect data for 8 molecules are collected here from ChEMBL document CHEMBL3988442, “University of Dundee, Small-Polar-MMV Screening Library” (2021).

Holding throughout (set-up): scale not given: direction of the effect not stated beside the values
Test [1] has as its target Protein translocase subunit SecA (Escherichia coli (strain K12)) (UniProt P10408). Briefly: Assay to Identify E. coli SecA ATPase Inhibitors. It counts as functional. The conditions noted are these: 30 µM.
Test [2] concerns the target T1, Ubiquitin-activating enzyme e1, putative (Leishmania donovani (strain BPK282A1)) (UniProt E9BSI1).
T1 sequence (whole entry): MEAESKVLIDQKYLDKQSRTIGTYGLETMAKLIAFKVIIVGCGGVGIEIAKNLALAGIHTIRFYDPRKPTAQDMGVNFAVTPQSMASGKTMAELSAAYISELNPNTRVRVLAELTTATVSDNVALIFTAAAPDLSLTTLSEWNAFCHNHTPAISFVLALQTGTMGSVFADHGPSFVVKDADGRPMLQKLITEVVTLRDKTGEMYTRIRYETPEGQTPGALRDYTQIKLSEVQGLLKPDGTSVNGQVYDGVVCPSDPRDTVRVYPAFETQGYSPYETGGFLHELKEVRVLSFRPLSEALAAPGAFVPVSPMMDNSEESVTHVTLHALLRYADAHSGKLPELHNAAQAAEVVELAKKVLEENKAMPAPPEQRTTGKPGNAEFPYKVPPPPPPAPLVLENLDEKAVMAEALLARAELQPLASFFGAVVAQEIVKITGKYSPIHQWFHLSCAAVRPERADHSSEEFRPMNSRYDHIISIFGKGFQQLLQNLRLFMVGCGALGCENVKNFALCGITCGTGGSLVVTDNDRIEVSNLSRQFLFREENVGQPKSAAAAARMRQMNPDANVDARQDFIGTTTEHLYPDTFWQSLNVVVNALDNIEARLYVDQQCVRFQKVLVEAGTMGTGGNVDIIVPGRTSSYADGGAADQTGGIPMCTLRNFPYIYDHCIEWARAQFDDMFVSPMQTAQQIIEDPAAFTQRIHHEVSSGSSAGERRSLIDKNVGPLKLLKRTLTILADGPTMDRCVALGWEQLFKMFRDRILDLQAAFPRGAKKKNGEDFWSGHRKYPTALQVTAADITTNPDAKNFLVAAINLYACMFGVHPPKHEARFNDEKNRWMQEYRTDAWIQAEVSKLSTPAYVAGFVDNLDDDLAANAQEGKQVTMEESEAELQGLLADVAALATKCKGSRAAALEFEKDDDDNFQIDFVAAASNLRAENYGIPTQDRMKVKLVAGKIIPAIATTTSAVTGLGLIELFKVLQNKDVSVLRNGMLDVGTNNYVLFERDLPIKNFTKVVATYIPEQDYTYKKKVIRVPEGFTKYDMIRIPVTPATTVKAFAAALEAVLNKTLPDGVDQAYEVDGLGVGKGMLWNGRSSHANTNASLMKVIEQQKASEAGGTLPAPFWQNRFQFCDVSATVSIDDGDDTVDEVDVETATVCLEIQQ
Briefly: Leishmania donovani Ubiquitin Activating Enzyme (LdE1). Type of test: functional. To be noted: 30 µM.

Test [3] concerns the target AMP-activated protein kinase, AMPK (Homo sapiens) (UniProt P54646+O43741+P54619+Q9UGJ0+Q9Y478+Q13131+Q9UGI9). Briefly: AMP-dependent Kinase enzyme assay. An in vitro enzyme assay that detects ADP turnover that is directly proportional to AMPK activity. This uses naive AMPK that is activated during the assay with MK-8722. To be noted: 30 µM. Type of test: functional.
For test [4], the target named is Sialic acid-binding Ig-like lectin 9 (Homo sapiens) (UniProt Q9Y336). Description: Hs-Siglec9 ALPHAscreen SOP 20170721. The conditions noted are these: 10 µM. In general terms: Alpha assays give light when donor and acceptor beads are brought close together.
Sequence of Sialic acid-binding Ig-like lectin 9 (Homo sapiens) (Q9Y336 whole entry): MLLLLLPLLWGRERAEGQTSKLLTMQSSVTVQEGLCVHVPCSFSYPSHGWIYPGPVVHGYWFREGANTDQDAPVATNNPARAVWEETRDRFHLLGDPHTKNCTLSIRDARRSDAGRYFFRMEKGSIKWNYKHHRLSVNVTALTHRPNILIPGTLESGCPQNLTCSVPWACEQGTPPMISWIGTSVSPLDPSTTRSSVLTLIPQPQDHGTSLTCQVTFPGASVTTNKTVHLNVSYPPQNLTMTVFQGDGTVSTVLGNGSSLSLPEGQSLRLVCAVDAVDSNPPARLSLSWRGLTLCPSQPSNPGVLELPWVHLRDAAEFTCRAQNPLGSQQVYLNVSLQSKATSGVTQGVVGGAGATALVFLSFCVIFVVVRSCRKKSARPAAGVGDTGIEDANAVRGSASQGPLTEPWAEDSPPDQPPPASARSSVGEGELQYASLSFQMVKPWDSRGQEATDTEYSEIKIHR
The next test deals with Trypanosoma cruzi. Briefly: Trypanosoma cruzi phosphomannomutase and mannose-1-phosphate guanylyltransferase assay. Type of test: functional. The conditions noted are these: 10 µM.
The target in test [5] is T2, Arginase-2, mitochondrial (Homo sapiens) (UniProt P78540).
T2 sequence (whole entry): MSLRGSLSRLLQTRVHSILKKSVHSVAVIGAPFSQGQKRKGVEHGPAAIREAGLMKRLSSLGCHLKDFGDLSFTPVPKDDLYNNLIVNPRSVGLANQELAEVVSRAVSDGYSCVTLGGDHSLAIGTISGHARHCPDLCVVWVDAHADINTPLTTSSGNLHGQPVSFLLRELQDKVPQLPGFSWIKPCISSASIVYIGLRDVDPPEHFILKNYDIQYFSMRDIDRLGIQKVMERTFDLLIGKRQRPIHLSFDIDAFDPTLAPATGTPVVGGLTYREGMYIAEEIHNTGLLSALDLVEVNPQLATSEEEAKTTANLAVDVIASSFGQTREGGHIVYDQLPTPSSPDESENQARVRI
Briefly: in vitro enzyme assay to detect the production of urea directly proportional to the activity of Arginase II. Note: in the data most compounds retested in dose-response had high values. It counts as functional. To be noted: 33.3 µM.

In test [6] the target is T3, Proteasome subunit beta (Trypanosoma cruzi) (UniProt O96673).
T3 sequence (whole entry): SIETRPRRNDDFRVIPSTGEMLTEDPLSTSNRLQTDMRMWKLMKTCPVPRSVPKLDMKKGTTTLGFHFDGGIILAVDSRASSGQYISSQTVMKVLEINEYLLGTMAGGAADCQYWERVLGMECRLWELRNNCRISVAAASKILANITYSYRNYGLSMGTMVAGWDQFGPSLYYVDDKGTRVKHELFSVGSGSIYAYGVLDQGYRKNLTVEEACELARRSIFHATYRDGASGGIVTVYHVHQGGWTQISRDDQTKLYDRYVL
Briefly: Trypanosoma cruzi proteasome chymotrypsin-like activity (TcProtChymo) assay. Note: in the data most compounds retested in dose-response had high values. It counts as functional. To be noted: 9.37 µM.

The species entered for a further test is Homo sapiens. Briefly: To identify inhibition of the IFN signalling (Jak-Stat) pathway via expression of an eGFP reporter gene under the control of an IFN-stimulated response element (ISRE) containing MxA promoter. Type of test: functional. The conditions noted are these: 30 µM.
In test [7] the target is T4, Tyrosyl-tRNA synthetase, putative (Trypanosoma cruzi (strain CL Brener)) (UniProt Q4DSP6).
T4 sequence (whole entry): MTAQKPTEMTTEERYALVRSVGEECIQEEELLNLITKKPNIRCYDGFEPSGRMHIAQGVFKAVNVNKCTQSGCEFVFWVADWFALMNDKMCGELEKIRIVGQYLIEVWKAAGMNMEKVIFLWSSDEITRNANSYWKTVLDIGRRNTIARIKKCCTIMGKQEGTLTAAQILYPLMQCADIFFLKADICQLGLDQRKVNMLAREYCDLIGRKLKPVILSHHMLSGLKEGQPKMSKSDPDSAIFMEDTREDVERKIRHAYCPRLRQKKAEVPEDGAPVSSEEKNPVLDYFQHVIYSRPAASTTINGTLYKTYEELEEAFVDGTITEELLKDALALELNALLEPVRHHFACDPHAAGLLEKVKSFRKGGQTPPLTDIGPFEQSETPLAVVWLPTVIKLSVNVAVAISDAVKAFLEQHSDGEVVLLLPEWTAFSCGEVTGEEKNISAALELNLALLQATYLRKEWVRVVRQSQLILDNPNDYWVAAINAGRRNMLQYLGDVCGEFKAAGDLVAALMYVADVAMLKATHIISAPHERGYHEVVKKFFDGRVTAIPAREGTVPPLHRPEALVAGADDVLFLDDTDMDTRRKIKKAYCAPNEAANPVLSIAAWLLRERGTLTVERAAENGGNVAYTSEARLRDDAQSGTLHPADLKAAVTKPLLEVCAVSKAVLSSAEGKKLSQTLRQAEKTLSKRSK
Description: Trypanosoma cruzi tyrosyl tRNA synthetase (TcYRS) _High Tyrosine SOP. Note: in the data most compounds retested in dose-response had high values. It counts as functional. The conditions noted are these: 30 µM.

For test [8], the target named is T4, Tyrosyl-tRNA synthetase, putative (Trypanosoma cruzi (strain CL Brener)). Description: Trypanosoma cruzi tyrosyl tRNA synthetase (TcYRS) SOP. The conditions noted are these: 30 µM. Type of test: functional.
For test [9], the target named is Chromo domain-containing protein 1 (Saccharomyces cerevisiae (strain ATCC 204508 / S288c) (Baker's yeast)) (UniProt P32657). Description: ScCHD-1 Enzyme Inhibition Assay. Note: in the data most compounds retested in dose-response had high values. Type of test: functional. To be noted: 30 µM.
Sequence of Chromo domain-containing protein 1 (Saccharomyces cerevisiae (strain ATCC 204508 / S288c) (Baker's yeast)) (P32657 whole entry, the tested form may be a part): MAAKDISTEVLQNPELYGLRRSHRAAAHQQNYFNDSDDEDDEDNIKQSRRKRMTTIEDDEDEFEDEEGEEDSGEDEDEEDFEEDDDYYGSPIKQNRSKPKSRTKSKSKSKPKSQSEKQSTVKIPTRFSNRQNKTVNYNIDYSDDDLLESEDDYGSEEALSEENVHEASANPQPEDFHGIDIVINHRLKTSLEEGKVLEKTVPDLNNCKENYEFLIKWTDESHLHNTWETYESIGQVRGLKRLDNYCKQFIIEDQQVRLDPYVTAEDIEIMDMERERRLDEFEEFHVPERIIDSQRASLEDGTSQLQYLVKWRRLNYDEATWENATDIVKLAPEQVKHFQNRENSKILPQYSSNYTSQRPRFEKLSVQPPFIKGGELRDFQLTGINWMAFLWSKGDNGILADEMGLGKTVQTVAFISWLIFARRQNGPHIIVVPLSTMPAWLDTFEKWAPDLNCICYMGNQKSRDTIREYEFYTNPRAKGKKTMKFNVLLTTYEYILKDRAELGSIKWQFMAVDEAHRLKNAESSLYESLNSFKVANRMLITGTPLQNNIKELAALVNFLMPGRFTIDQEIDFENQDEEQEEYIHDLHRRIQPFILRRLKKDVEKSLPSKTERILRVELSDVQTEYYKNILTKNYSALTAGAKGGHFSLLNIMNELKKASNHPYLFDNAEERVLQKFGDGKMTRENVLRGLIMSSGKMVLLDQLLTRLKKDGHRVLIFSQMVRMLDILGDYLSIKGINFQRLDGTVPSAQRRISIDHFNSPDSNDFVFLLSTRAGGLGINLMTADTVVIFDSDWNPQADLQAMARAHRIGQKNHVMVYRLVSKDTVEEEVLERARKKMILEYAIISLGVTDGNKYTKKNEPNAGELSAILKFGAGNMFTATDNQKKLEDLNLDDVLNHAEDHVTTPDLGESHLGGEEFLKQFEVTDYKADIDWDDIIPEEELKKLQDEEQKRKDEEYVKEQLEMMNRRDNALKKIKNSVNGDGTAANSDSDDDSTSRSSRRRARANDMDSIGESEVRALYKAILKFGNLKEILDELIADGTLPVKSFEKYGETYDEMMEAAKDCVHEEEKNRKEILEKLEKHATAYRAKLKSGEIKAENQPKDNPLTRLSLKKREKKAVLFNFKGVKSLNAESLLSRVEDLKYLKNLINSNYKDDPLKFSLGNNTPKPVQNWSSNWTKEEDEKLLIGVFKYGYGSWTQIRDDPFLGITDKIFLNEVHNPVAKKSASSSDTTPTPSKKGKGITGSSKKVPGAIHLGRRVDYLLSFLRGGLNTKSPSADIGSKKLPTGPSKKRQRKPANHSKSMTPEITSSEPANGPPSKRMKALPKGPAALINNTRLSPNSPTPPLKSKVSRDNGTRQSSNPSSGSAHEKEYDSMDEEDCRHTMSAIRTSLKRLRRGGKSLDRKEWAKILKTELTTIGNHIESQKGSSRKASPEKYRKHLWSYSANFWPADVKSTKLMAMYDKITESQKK

The structures appear in SMILES notation. For some of these results: Measured potencies and affinities stand elsewhere.

Sequence of Protein translocase subunit SecA (Escherichia coli (strain K12)) (P10408 whole entry): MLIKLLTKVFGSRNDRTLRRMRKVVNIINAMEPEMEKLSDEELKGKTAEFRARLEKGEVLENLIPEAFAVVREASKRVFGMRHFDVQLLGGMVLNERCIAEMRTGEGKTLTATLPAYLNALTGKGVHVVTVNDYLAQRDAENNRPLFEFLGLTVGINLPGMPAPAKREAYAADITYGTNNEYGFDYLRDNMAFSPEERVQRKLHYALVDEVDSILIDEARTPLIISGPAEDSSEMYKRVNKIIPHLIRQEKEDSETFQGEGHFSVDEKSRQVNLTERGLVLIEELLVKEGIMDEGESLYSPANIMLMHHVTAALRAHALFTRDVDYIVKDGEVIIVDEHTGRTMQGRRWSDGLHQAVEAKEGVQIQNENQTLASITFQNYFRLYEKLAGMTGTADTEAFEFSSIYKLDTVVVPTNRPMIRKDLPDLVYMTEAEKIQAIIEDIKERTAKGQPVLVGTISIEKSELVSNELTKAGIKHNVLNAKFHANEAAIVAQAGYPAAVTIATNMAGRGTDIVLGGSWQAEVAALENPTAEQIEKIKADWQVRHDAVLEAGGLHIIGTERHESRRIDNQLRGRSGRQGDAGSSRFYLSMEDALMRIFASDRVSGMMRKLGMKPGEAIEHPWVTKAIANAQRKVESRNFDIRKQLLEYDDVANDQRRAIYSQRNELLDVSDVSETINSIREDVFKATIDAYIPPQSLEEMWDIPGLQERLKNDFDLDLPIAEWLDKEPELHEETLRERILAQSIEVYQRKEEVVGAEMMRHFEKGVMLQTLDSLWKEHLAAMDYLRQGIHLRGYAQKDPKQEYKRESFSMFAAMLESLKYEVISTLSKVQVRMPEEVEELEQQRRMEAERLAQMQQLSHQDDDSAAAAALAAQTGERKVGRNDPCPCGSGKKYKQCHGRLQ

As for `Cn1ccnc1CN1CCC2(COCCN(Cc3ccsc3)C2)C1` (stereo not drawn), the Percent Effect was -3.36% in [1]; 13% in test [2]; -5.28% in test [3]; 12.1% in test [4]; 6% in the test with Trypanosoma cruzi; -11% in test [5]. In addition, the Percent Effect in [6] is 12.2%; in the test listed under Homo sapiens, -9.92%; in [7], 9.68%; in test [8], 21%; in test [9] it was -6.67%.

For `Cc1cnn(C2CCCN(C(=O)c3ccnc(N(C)C)c3)C2)c1` (stereo not drawn), the Percent Effect in [1] was -0.378%; in [2], 19%; in test [3], -4.04%; in [4] it was -2.57%; in the test on Trypanosoma cruzi, -1.54%; in [5] it was 0.645%. In addition, the Percent Effect in test [6] was 10.3%; in the test filed under Homo sapiens, 19.4%; in test [7], 1.04%; in [8], 5.06%; in test [9] it was -31.1%.

Take `CC(O)CN1CCN(C(=O)c2cnn(-c3ccc(Cl)cc3)c2)CC1` (stereo not drawn): the Percent Effect was -8.22% in test [1]; 5.33% in test [2]; -3.17% in test [3]; 23.3% in test [4]; 6.13% with Trypanosoma cruzi; 5.21% in test [5]. The Percent Effect is 11% in test [6]; 7.52% in the test listed under Homo sapiens; 1.64% in test [7]; 8.64% in [8]; -3.32% in test [9].

Regarding `Cc1n[nH]c(C)c1-c1cnc(CC2CCN(C)C2)cn1` (stereo not drawn), the Percent Effect in test [1] was -1.87%; in [2], 2.67%; in [3], 9.74%; in test [4], 4.94%; in the test on Trypanosoma cruzi, 3.94%; in [5], -3.5%. Also, the Percent Effect in [6] is 0.793%; in the test listed under Homo sapiens, -2.19%; in test [7], 4.25%; in [8], 6.41%; in test [9], -1.01%.

Consider `CC(C)OCCN(Cc1cccc(O)c1)C1CCC(O)CC1` (stereo not drawn), for which the Percent Effect was -4.61% in test [1]; 0% in test [2]; -1.14% in [3]; -7.69% in [4]; -5.96% in the test with Trypanosoma cruzi; 0.744% in test [5]. The Percent Effect in test [6] was 4.89%; in the test filed under Homo sapiens, -1.68%; in test [7], 0%; in [8], -1.24%; in test [9], -0.807%.

On to `Clc1ccc2cccnc2c1CN1CCCC(Cn2cncn2)C1` (stereo not drawn), for which the Percent Effect in [1] is -4.92%; in test [2], 0%; in [3], -3.69%; in test [4] it was 7.75%; with Trypanosoma cruzi, 0.279%; in [5], 1.66%. The Percent Effect was determined as 12% in test [6]; 18.1% in the test listed under Homo sapiens; 7.92% in [7]; 13.4% in test [8]; 3.69% in [9].

`CN(C)S(=O)(=O)c1ccc(CN2CCCC2c2ccccc2)o1` (stereo not drawn): the Percent Effect is -4.81% in [1]; -7.89% in test [2]; 2.57% in test [3]; -3.79% in test [4]; 9.06% in the test on Trypanosoma cruzi; 2.88% in test [5]. Further, the Percent Effect is 5.33% in [6]; 15.1% in the test listed under Homo sapiens; 6.4% in test [7]; 23.5% in test [8]; -6.96% in test [9].

For the molecule `Cc1cc(C(=O)N2C[C@@H]3[C@@H](C2)OCC(=O)N3CC2CC2)no1`, the Percent Effect was -1.71% in test [1]; -31.2% in [2]; 5.62% in test [3]; 6.36% in [4]; -6.98% with Trypanosoma cruzi; -16.6% in [5]. Besides, the Percent Effect is 4.49% in test [6]; 6.95% in the test filed under Homo sapiens; -54.8% in test [7]; -90.1% in [8]; 0.00283% in [9].
